Methyltransferases = Primary Screen for Target Class Profiling of Small Molecule Inhibitors of Methyltransferases; calls only at 40 µM; purified enzyme, MTase-Glo SAH luminescence; stronger effect = lower value; AID 1745853, 2022; 25,000 compounds, 3.9% hits; call rule not given here
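Each enzyme was reacted with SAM and its substrate, with compounds tested once at 40 uM; SAH formed was read by MTase-Glo luminescence.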
Numbers without * were called inactive; i = inactive; + = active, no number; ! = not active in a repeat. Only a selection was taken, and hits are over-represented in it overall. % is set by controls: 0 for no effect and ±100 for the full control effect.

SMILES	Methyltransferases
Cc1ccccc1CN1C(=O)c2cc3ccccc3n2CC1(C)C(=O)NCCC(C)C (stereo not drawn)	i
CC(C)CCn1c(=O)c2ccc(C(=O)NC(C)C)cc2n2c(=O)n(Cc3ccccc3)nc12	i
CCC(C)NC(=O)c1ccc2c(=O)n(C)c3nn(CC(=O)c4ccc(F)cc4)c(=O)n3c2c1 (stereo not drawn)	i
CCC(C)NC(=O)c1ccc2c(=O)n(C)c3nn(CC(=O)c4ccc(C)cc4C)c(=O)n3c2c1 (stereo not drawn)	i
CC1=CC(=O)C2(OC3OC(C)C(O)C(OC(=O)/C=C/c4ccccc4)C3O)C=COC(OC3OC(CO)C(O)C(O)C3O)C12 (stereo not drawn)	+
C=Cc1ccc(Cn2nc3n(CC(C)C)c(=O)c4ccc(C(=O)NC5CCCCC5)cc4n3c2=O)cc1	i
Cc1ccc(CNC(=O)CSc2nnc3n(CC(C)C)c(=O)c4cc(F)ccc4n23)cc1	i
CCc1ccccc1NC(=O)CSc1nnc2[nH]c(=O)c(C)nn12	i
CCOC(=O)c1ccc(NS(=O)(=O)c2ccc3[nH]c4c(c3c2)CCCC4)cc1	i
COc1ccc(-c2nnc(-c3ccc(Cl)c(S(=O)(=O)N4CCC(C)CC4)c3)o2)cc1OC	i
COc1cc2ncnc(Nc3cccc(I)c3)c2cc1OC	+
COc1ccc(OC)c(S(=O)(=O)N2CCc3nc(-c4ccccc4)[nH]c3C2)c1	i
CCCNC(=O)N1CCn2cccc2C1C(C)C (stereo not drawn)	i
CCOc1ccc(N2C(=O)c3cc4sc(CC)cc4n3CC2(C)C(=O)NC2CCC(C)CC2)cc1 (stereo not drawn)	i
Cc1cc2c(cc1C1(c3ccc(C(=O)O)cn3)CC1)C(C)(C)CCC2(C)C	i
CCCn1c(=O)c2ccc(C(=O)NC(C)CC)cc2n2c(=O)n(CC(=O)Nc3ccc(C)cc3C)nc12 (stereo not drawn)	i
CCN1C(=O)c2cc(C(=O)NCc3cccc(Br)c3)nn2CC1(C)C(=O)NC1CCCC1 (stereo not drawn)	i
Cc1cc2[nH]c(=O)[nH]c2cc1S(=O)(=O)N1CCN(c2ccccc2F)CC1	i
CC1=CC(=O)[C@@]2(C(C)C)C[C@@H]12	+
C[C@]12CC[C@@H]3c4ccc(OC(=O)c5ccccc5)cc4CC[C@H]3[C@@H]1CC[C@@H]2O	i
CN1C(=O)c2cc(C(=O)NCCN3CCCC3)nn2CC1(C)C(=O)NC1CCCCC1 (stereo not drawn)	i
CCCn1c(=O)c2cc(Cl)ccc2n2c(SCC(=O)NCc3ccccc3Cl)nnc12	i
O=C(CCn1ccc2cc(S(=O)(=O)N3CCCC3)ccc21)NC1CCN(Cc2ccccc2)CC1	i
CCCN1C(=O)c2c(C(=O)Nc3cc(C)ccc3C)ncn2CC1(C)C(=O)NCc1ccc(OC)cc1 (stereo not drawn)	i
C=CC(=O)Nc1cccc(Nc2nc(Nc3ccc(Oc4ccnc(C(=O)NC)c4)cc3)ncc2F)c1	+
SMILES	Methyltransferases
CCCS(=O)(=O)Nc1ccc(F)c(C(=O)c2c[nH]c3ncc(-c4ccc(Cl)cc4)cc23)c1F	+
CC(C)CCn1c(=O)c2ccccc2n2c(=O)n(CC(=O)Nc3ccc4c(c3)OCO4)nc12	i
c1cc(OCCN2CCCCC2)cc(-c2n[nH]c3ccc(-c4ncn[nH]4)cc23)c1	+
C[C@H](Oc1cc(-c2cnn(C3CCNCC3)c2)cnc1N)c1c(Cl)ccc(F)c1Cl	+
CCOCCCNC(=O)CCc1nnc2n(Cc3ccccc3Cl)c(=O)c3ccccc3n12	i
CC1(C(=O)NC2CCCCCCC2)Cn2c(cc3sccc32)C(=O)N1CCN1CCOCC1 (stereo not drawn)	i
C=CCn1c(=O)c2ccc(C(=O)NC(C)C)cc2n2c(=O)n(CC(=O)Nc3ccc(C)cc3)nc12	i
O=C(c1ccccc1)c1c(O)cc(O)cc1O[C@@H]1O[C@H](CO)[C@@H](O)[C@H](O)[C@H]1O	+
CCN(CC)CCOc1ccc(Nc2ncc3cc(-c4c(Cl)cccc4Cl)c(=O)n(C)c3n2)cc1	+
CC1(C(=O)NC2CCCCCCC2)Cn2c(ccc2-c2ccco2)C(=O)N1Cc1ccc(Cl)cc1 (stereo not drawn)	i
Cc1ccc(CN2C(=O)c3cc4ccccc4n3CC2(C)C(=O)NCc2ccccc2)o1 (stereo not drawn)	i
COc1ccc(CNC(=O)C2(C)Cn3cnc(C(=O)NCc4ccccc4OC)c3C(=O)N2C2CC2)cc1 (stereo not drawn)	i
CC(=O)Nc1cccc(-c2ccnc(-c3nnc(C)n3Cc3ccccc3)c2)c1	i
CC(C)Cn1c(=O)c2ccc(C(=O)NC(C)C)cc2n2c(=O)n(CC(=O)Nc3cccc(Cl)c3)nc12	i
CCc1ccc(NC(=O)c2sc(=S)n3c2[nH]c(=O)c2cc(Cl)ccc23)cc1	i
O=C(CCc1nnc2n(Cc3ccccc3)c(=O)c3ccccc3n12)N1CCN(c2ccccc2F)CC1	i
CN1CCN(CCNC(=O)c2cc3n(n2)CC(C)(C(=O)NC2CCCCC2)N(C)C3=O)CC1 (stereo not drawn)	i
CC(C)NC(=O)NC1CC2(CCN(C(=O)Cc3ccc(O)cc3)CC2)c2ccccc21 (stereo not drawn)	i
COc1ccccc1Nc1ncc2c(n1)CN(C(=O)c1ccnn1C)CCN2	i
Cc1ccccc1CN1C(=O)c2cc(-c3ccccc3)nn2CC1(C)C(=O)NCc1ccccc1 (stereo not drawn)	i
C/C=C1\[C@H](O[C@@H]2O[C@H](CO)[C@@H](O)[C@H](O)[C@H]2O)OC=C(C(=O)OC)[C@H]1CC(=O)O	i
O=C(Cn1c(=O)n2nc(-c3ccc(F)cc3)nc2c2ccccc21)N1CCN(c2ccc(F)cc2)CC1	i
COc1ccc2cc3n(c2c1)CC(C)(C(=O)NC1CCCC1)N(Cc1ccco1)C3=O (stereo not drawn)	i
Cc1ccc(-c2nnn3c2nc(NCc2ccccc2)c2ccccc23)cc1	i
Cc1ccccc1-n1c(Cn2nc(-c3cccc(O)c3)c3c(N)ncnc32)nc2cccc(C)c2c1=O	+
SMILES	Methyltransferases
Cc1ccc(CNC(=O)C2(C)Cn3nc(C(=O)NCCc4cccc(C)c4)cc3C(=O)N2C)cc1 (stereo not drawn)	i
CC1(C(=O)NC2CCCC2)Cn2c(c(-n3cccc3)c3ccccc32)C(=O)N1CCc1cccs1 (stereo not drawn)	i
CCOC(=O)C1CCN(C(=O)c2ccc3nccn3c2)CC1	i
CCCn1c(=O)c2ccc(C(=O)NC3CCCC3)cc2n2c(=O)n(CC(=O)Nc3cccc(F)c3)nc12	i
CC(=O)OC/C(=C/C(=O)O)CC[C@@H]1C(C=O)=CC[C@@H]2C(C)(C)CCC[C@@]12C	+
O=C(Cn1ccc2cc(S(=O)(=O)N3CCCCC3)ccc21)NCc1cccnc1	i
NC[C@H]1O[C@@H](n2cnc3c(N)ncnc32)[C@H](O)[C@@H]1O	+
CC1CCC(NC(=O)C2(C)Cn3c(ccc3-c3ccco3)C(=O)N2CC(C)c2ccccc2)CC1 (stereo not drawn)	i
CCCCN(CC)CCN1C(=O)c2ccc(-c3ccco3)n2CC1(C)C(=O)NC1CCCCC1 (stereo not drawn)	i
Cc1ccc(C(=O)Cn2nc3n(C(C)C)c(=O)c4ccc(C(=O)NC5CCCCC5)cc4n3c2=O)c(C)c1	i
Cc1ccccc1Cn1nc2n(C(C)C)c(=O)c3ccc(C(=O)NC4CCCC4)cc3n2c1=O	i
